Here are results for 40 compounds from PubChem BioAssay (NCI).

The structures appear in SMILES notation. About 83,000 compounds went through this panel and 20% of them were active in at least one assay; those are over-represented in the sample as a whole.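 Single-concentration screen, 48 h exposure, 96-well plates. Endpoint: percent growth. Below 10 = active.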 Calls of active or inactive are those of the source.

The subject of this test is HOP-92 NSCLC. In words: NCI-60 one-dose screen, 48 h (100 = growth as untreated, 0 = no growth, -100 = all killed). The settings on record: 10 µM unless noted. The protocol: Growth inhibition of the HOP-92 human Non-Small Cell Lung tumor cell line is measured as a screen for anti-cancer activity. Cells are grown in 96 well plates and exposed to the test compound for 48 hours. Compounds are tested at a single concentration, which is 10^-5 M for most compounds. The reported endpoint is percent growth (GI% or GIPRCNT), where numbers from 0 - 100% represent growth inhibition, and numbers from -100% - 0 represent cell death. For example, a value of 40 represents 60% growth inhibition. A value of 0 means no net growth occurred over the course of the experiment. A value of -40 indicates 40% of cells at the beginning of the experiment died by the end of the experiment. A value of -100 means all cells are dead at the end of the experiment.
NCI-60 Human Tumor Cell Lines Screen was performed using the standard one-dose NCI protocol, which is described in more detail at https://dtp.cancer.gov/discovery_development/nci-60/default.htm.
Compounds with GIPRCNT values below 10 were considered active. Activity score was based on GIPRCNT using the following formula: […]
Score is 0 for GIPRCNT values of 100 or above, 50 for GIPRCNT values of 0, and 100 for GIPRCNT values of -100.
Consider `COc1c(Cl)cc(Cl)c2ccc(C=C3C(=O)NC(=S)NC3=O)nc12`, for which the growth is 116% (inactive).
On to `O=S(=O)(NCCNc1nccc(-c2c(-c3ccc(F)c(O)c3)nc3occn23)n1)c1ccccc1`, for which the growth is 43.7% (inactive).
For `CC(C)NC(=O)N1C(=O)CCC1NNC(=O)c1ccc([N+](=O)[O-])cc1` (stereo not given) the value was 109% (inactive); for `CCN1C(=O)N(CC)C2C1NN=c1s/c(=C3\C(=O)Nc4ccccc43)c(=O)n12` (stereo not given), -4.18% (active); for `CCNC(=O)c1[nH]cc(-c2ccc(OC)cc2)c1-c1cc(OC)c(OC)c(OC)c1`, 8.85% (active).
`O=S(=O)(NCCCNc1nccc(-c2c(-c3ccc(F)c(O)c3)nc3sccn23)n1)c1ccc(F)cc1`: the growth is 6.16% (active).
The figure for `CN1C(=O)N(C)[C@H]2NC(NN)=N[C@H]21` is 90.3% (inactive); for `COc1cnccc1-c1nc2ccc3[nH]ncc3c2c2c1CCCC2` it is 69.2% (inactive); for `CN1CCN(C(=O)[C@]2(C)CC[C@]3(C)CC[C@]4(C)C(=CC(=O)[C@@H]5[C@@]6(C)CCC(=O)NC(C)(C)[C@@H]6CC[C@]54C)[C@@H]3C2)CC1` it is 64.7% (inactive).
The figure for `O=C(Nc1nc2ccc(S(=O)(=O)Nc3ccc(C4(C(F)(F)F)CC4)cc3)cc2[nH]1)c1cnccn1` is 39.3% (inactive); for `CCN(CC)CCCC(C)Nc1cc(-c2cccc(OC(F)(F)F)c2)nc2ccc(N3CCCC3)cc12` (stereo not given) it is -5.67% (active); for `Cn1c(COC(=O)NCCc2ccccn2)nc2c(N3CCOCC3)nc(Cl)nc21` it is -29.5% (active).
For `CCN(CC)CCCC(C)Nc1c2c(nc3ccc(OC)cc13)CCCC2` (stereo not given) the value was 84.2% (inactive); for `N#C/C(=C\c1ccc(Br)cc1)n1nnc2cccc(F)c21`, -23.7% (active).
For the compound `CC(=O)c1c[nH]c2ccc(-c3ccnc(Nc4ccc(NC(=O)c5cccc(F)c5)c(CN5CCOCC5)c4)n3)cc12`, the growth was -22.8% (active).
The figure for `COc1ccc(C(=O)c2cc(C)c(OC)c(C)c2)c(OC)c1N(C(=O)C(Cl)Cl)C(=O)C(Cl)Cl` is 2.49% (active).
The figure for `CC(C)[N+](C)(CCOC(COc1ccccc1)COc1ccccc1)C(C)C` is 72.2% (inactive); for `CC(=O)OCCCCCNc1ccccc1` it is 109% (inactive); for `COc1cccc2c1C(=O)c1c(O)c3c(c(O)c1C2=O)C[C@@](O)(C(=O)CO)C[C@@H]3O[C@H]1C[C@H](N)[C@@H](O)[C@H](C)O1` it is -26% (active).
For `FC(F)(F)c1cccc(Oc2ccc(Nc3ncnc4ccc(OCCCN5CCOCC5)cc34)cc2Cl)c1` the value was 41.5% (inactive).
In the case of `COc1cc(C(=O)/C=C/c2c(C)n([O-])c3ccc(Cl)cc3[n+]2=O)cc(OC)c1OC`, the growth is -31.2% (active).
`COc1cc(C2NC(c3cc(OC)c(OC)c(OC)c3)C(C#N)(C#N)C2(C#N)C#N)cc(OC)c1OC` (stereo not given): the growth was 96.5% (inactive).
For the compound `CCOC(=O)N1CCc2c(sc3nc4nc[nH]n4c(=O)c23)C1`, the growth was 93.8% (inactive).
For `c1ccc(Cn2nc3c(c2-c2ccccc2)-c2oncc2CC3)cc1` the value was 62.3% (inactive); for `Cc1ccc(-c2c(Br)c(OC(=O)CO[C@@H]3C[C@H](C)CC[C@H]3C(C)C)c(-c3ccc(C)cc3C)c(Br)c2OC(=O)CO[C@H]2C[C@@H](C)CC[C@@H]2C(C)C)c(C)c1`, 93.6% (inactive); for `C=CCn1c(SCC(=O)Nc2ccc(C(=O)/C=C/c3cc(OC)c(OC)c(OC)c3)cc2)nnc1-c1cc(-c2ccc(S(C)(=O)=O)cc2)nc2ccccc12`, 112% (inactive).
The figure for `CCN(CCNc1cc(OC)cc2cccnc12)CCc1ccccc1` is 77.2% (inactive).
Regarding `COc1ccc(/C=C\c2nc3ccccc3s2)cc1OP(=O)(O)O`, the growth was 90.2% (inactive).
In the case of `Nc1ccccc1NC(=O)c1ccc(CN2CCC/C(=C\c3cccc(Cl)c3)C2=O)cc1`, the growth was 44.1% (inactive).
With `O=C(NCCc1ccccn1)OCc1nc2nc(Cl)nc(N3CCOCC3)c2[nH]1`, the growth was 22.4% (inactive).
The figure for `Clc1nc(Nc2ccccc2)nc(Nc2ccccc2)n1` is 77.9% (inactive).
The figure for `Cn1c(COC(=O)NCCn2ccnc2)nc2c(N3CCOCC3)nc(-c3ccccc3)nc21` is -75.2% (active); for `COc1cc(NCCN(CC(C)C)C2CCCC2)c2ncccc2c1` it is 95.9% (inactive); for `NC(=S)N/N=C(\c1ccc(Cl)cc1)C1CC1` it is 97.2% (inactive).
For `CCCCCCCCCCCC(=O)C(CCCCCCCCCC)C(=O)Nc1ccccc1` (stereo not given) the value was 102% (inactive); for `CCCCCOc1ccc(/C=N/Nc2cc(C)nc3ccc(Br)cc23)cc1`, 69.7% (inactive); for `Cc1cc(Nc2cccc(C(F)(F)F)c2)n2c(nc3ccccc32)c1C#N`, -2.32% (active).
In the case of `O=C(/C=C\c1ccc(OCCCCCC[P+](c2ccccc2)(c2ccccc2)c2ccccc2)cc1)c1ccc2c(c1)OCCO2`, the growth is -29.2% (active).
For the compound `CS(=O)(=O)OCCN(CCOS(C)(=O)=O)c1ccc(/C=N/Nc2ccc([N+](=O)[O-])cc2[N+](=O)[O-])cc1`, the growth is 71.8% (inactive).
The figure for `O=C1CCC(NC(=S)Nc2ccccc2)N1` (stereo not given) is 102% (inactive).
